The source of these data is PubChem BioAssay.

Results filed as inconclusive are left out. The source made the active and inactive calls.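 How the source made its calls: active means cell viability at or below a set limit in both duplicate runs, the limit being the all-compound median minus 4 SD (cut at about 23% in these data, passing the limit was not always enough); inconclusive means no clear call, values can overlap the other calls; inactive means the rest.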

The assay is described as follows: viability of HCT116 without oncogenic beta-catenin – human colon tumor cells, pilot screen (AID 823).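 Further: 0% = wells killed by 20 µM Hyamine and 100% = untreated DMSO cell wells.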 To be noted: HCT116 beta-catenin knockout viability, CellTiter-Glo, 60 h; at 10 µM; stronger effect = lower value. (ATP-based viability assays read luminescence as a measure of living cells.)
Turning to `O=C1CCCC2=C1C(c1cccnc1)Nc1ccccc1N2` (centres undefined), the viability was 90.8% (inactive).

On to `CCCOC(=O)COc1cc(C)cc2oc(=O)c3c(c12)CCC3`, for which the viability was 88% (inactive).

As to `COc1cccc(OCC(=O)N2CCN(C)CC2)c1`, the viability was 99.8% (inactive).

Take `COc1cc2c(cc1OC)-c1c(OC)c(OC)cc3c1C(C2)N(C)CC3` (centres undefined): the viability is 73.6% (inactive).

On to `CCOC(=O)c1cncn1C(C)c1ccccc1` (centres undefined), for which the viability is 102% (inactive).

On to `CN1C(=O)C(Cc2cccs2)C(=O)N(C)C1=O`, for which the viability is 100% (inactive).

Take `O/N=C/c1c[nH]c2ccccc12`: the viability is 99.9% (inactive).

In the case of `C=C(C)c1cccc(C(C)(C)NC(=O)NC2CN3CCC2CC3)c1` (centres undefined), the viability is 94.4% (inactive).

Take `Nc1ccc(S(=O)(=O)N2CC3CC(C2)c2cccc(=O)n2C3)cc1` (centres undefined): the viability is 101% (inactive).

`CCCCCP(=O)(O)c1ccccc1`: the viability was 95.2% (inactive).

On to `CN1CCN(c2ccc(NC(=O)C(C)(C)C)cc2)CC1`, for which the viability was 94.8% (inactive).

Turning to `CCCOc1ccccc1C1SCC(=O)Nc2c1c(=O)[nH]n2C(C)CCC` (centres undefined), the viability was 94% (inactive).

`CC(C)CC1C(C#N)=C(N)Oc2c1c(=O)oc1ccccc21` (centres undefined): the viability was 102% (inactive).

As for `CC12CN3CC(C)(CN(C1)C3c1cccnc1)C2=O` (centres undefined), the viability is 103% (inactive).

In the case of `CN1CCN(CCC(C#N)(c2ccccc2)c2ccccc2)CC1`, the viability was 87% (inactive).

In the case of `CCOC(=O)c1c(C)c(P(=S)(N2CCOCC2)N2CCOCC2)n(C)c1C`, the viability was 89.1% (inactive).

Turning to `Cc1ccc2c(c1)C1CN(C)CCC1N2C(=O)Cn1nnc(-c2ccccc2F)n1` (centres undefined), the viability is 85.2% (inactive).

Consider `Clc1cccc(CN2CCCCC2c2cccnc2)c1` (centres undefined), for which the viability was 81.9% (inactive).

For `C=Cn1ccnc1P(=S)(c1ccn(C)c1)c1nccn1C=C`, the viability was 100% (inactive).

For the molecule `Cc1nn(C2CCOC(C)(C)C2)c2c1C(c1ccc3c(c1)OCO3)SCC(=O)N2` (centres undefined), the viability is 97% (inactive).

Consider `O=C(CN1CC(c2ccccc2)CC1=O)NCc1ccc(F)cc1` (centres undefined), for which the viability was 103% (inactive).

For the molecule `O=c1c2ccccc2nc(-c2cccs2)n1-c1cnccn1`, the viability was 99.7% (inactive).

On to `COc1ccc(CC2C(=O)NC(=O)N(c3ccccc3)C2=O)c(OC)c1` (centres undefined), for which the viability is 89.6% (inactive).

As for `CC1(C)CC(n2[nH]c(=O)c3c2NC(=O)CSC3c2ccc(F)cc2)CCO1` (centres undefined), the viability was 95.8% (inactive).

With `Cc1cc(OCC(=O)NC2CCS(=O)(=O)C2)c2c3c(c(=O)oc2c1)CCC3` (centres undefined), the viability is 87.2% (inactive).

Consider `COc1cc(C2SCC(=O)Nc3c2c(=O)[nH]n3C2CCCCCC2)cc(OC)c1OC` (centres undefined), for which the viability is 92.6% (inactive).

For the molecule `FC(F)(F)/C(=N\P(=S)(N1CCOCC1)N1CCOCC1)N1CCOCC1`, the viability was 94.9% (inactive).

As to `O=C(CN1CCOCC1)c1ccc2cc[nH]c2c1`, the viability is 105% (inactive).

Regarding `Cc1nc2ccc(Cl)cn2c1P(=S)(N1CCOCC1)N1CCOCC1`, the viability is 99.8% (inactive).

As usually defined, the viability is a read-out of living cells in per cent, often relative to untreated cells.
